The source of these data is PubChem BioAssay (Tox21).

Unmarked numbers belong to inactive results. Inconclusive results are not listed. Activity calls are given as the source filed them. The call rests on the fitted dose curve.

Assay [1] addresses Acetylcholinesterase (Homo sapiens) (UniProt P22303). The assay is described as follows: Acetylcholinesterase (AChE) small molecule antagonists: colormetric cell-based qHTS assay (AID 1347395). Further: nearly all actives have a fitted effect of over 30% in size. A digest of the protocol:
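AChE inhibition read colorimetrically via DTNB–thiocholine in SH-SY5Y cells. Compound 30 min, substrate 90 min, both 37 C.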
A general note: Quantitative high-throughput screening tests each substance at several concentrations.

The target is the same in assay [2]. The assay is described as follows: Acetylcholinesterase (AChE) small molecule antagonists: enzyme-based qHTS assay (AID 1347397). Further: nearly all actives have a fitted effect of over 55% in size. The conditions noted are these: Potency: AChE enzyme activity inhibition; outcome: AChE enzyme activity inhibition. A digest of the protocol: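 Enzyme inhibition was scored from DTNB-detected thiocholine formed by recombinant human AChE acting on acetylthiocholine. The 30 min compound preincubation and 10 min substrate reaction were both run at room temperature, with DMSO as vehicle control.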

Assay [3] shares this target. Kind of assay: Acetylcholinesterase (AChE) small molecule antagonists: fluorescence cell-based qHTS assay (AID 1347398). Further: nearly all actives have a fitted effect of over 50% in size. The settings on record: Potency: AChE activity; outcome: AChE activity. In short, it runs like this:
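Endogenous acetylcholinesterase of SH-SY5Y neuroblastoma cells is measured in situ. After overnight attachment and 30 min compound exposure, cells receive acetylthiocholine and Thiolite Green; fluorescence is read after 40 min at room temperature.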

For assay [4] the target is unchanged. Kind of assay: Acetylcholinesterase (AChE) small molecule antagonists: enzyme-based qHTS assay with human liver microsomes (AID 1347399). Further: nearly all actives have a fitted effect of over 60% in size. The conditions noted are these: Potency: qHTS inhibition; outcome: qHTS inhibition. In short, it runs like this: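 Recombinant human AChE (50 mU/mL in the enzyme mix) and human liver microsomes (0.25 mg/mL final) were preincubated with compound and NADPH (0.25 mg/mL final) for 30 min at 37 C. Acetylthiocholine/DTNB was then added; thiocholine was read colorimetrically after 10 min at room temperature.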
Potency means the concentration at half of the fitted maximal effect.

Chain of Acetylcholinesterase (Homo sapiens) (P22303 whole entry, looked up): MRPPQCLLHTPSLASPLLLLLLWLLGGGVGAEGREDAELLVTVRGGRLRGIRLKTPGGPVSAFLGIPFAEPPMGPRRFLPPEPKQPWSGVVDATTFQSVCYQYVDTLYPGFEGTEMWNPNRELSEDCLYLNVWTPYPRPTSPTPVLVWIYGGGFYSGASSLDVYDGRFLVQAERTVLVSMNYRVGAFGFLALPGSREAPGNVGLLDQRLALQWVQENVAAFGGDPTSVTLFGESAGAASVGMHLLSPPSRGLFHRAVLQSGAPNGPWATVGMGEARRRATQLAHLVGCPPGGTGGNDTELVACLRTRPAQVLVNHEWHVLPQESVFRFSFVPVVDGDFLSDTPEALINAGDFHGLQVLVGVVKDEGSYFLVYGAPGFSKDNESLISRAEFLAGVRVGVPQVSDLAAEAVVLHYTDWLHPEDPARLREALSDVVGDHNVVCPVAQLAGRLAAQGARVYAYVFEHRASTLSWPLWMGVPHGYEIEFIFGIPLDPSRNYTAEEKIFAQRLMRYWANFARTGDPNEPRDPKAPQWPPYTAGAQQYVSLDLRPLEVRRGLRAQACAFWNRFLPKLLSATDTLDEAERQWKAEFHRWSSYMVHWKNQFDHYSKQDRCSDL

`CCOC(=O)c1nc(C(Cl)(Cl)Cl)n(-c2ccc(Cl)cc2Cl)n1`: the Potency entry in assay [1], in assay [2], in assay [3] and in assay [4] was “inactive” in each case.
On to `O=C(O)[C@@H]1CSCN1`, for which the Potency entry in assay [1], in assay [2], in assay [3] and in assay [4] was “inactive” in each case.
For the compound `O=C1CC[C@@H](C(=O)O)N1`, the Potency entry in assay [1], in assay [2], in assay [3] and in assay [4] was “inactive” in each case.
With `Cc1nc2ccccc2n1Cc1ccc(Cl)cc1`, the Potency entry in assay [1], in assay [2], in assay [3] and in assay [4] was “inactive” each time.
With `CCCCC1=NC2(CCCC2)C(=O)N1Cc1ccc(-c2ccccc2-c2nn[nH]n2)cc1`, the Potency result in assay [1], in assay [2], in assay [3] and in assay [4] was “inactive” throughout.
Take `C/C=C/C(=O)C1=C(C)C=CCC1(C)C`: the Potency result in assay [1], in assay [2], in assay [3] and in assay [4] was “inactive” in each case.
As for `CC(C)c1ccc(C#N)cc1`, the Potency entry in assay [1], in assay [2], in assay [3] and in assay [4] was “inactive” throughout.
As to `CC(C)OC(=O)c1cc2c(OCC(O)CNC(C)(C)C)cccc2[nH]1` (stereo unspecified), the Potency result in assay [1], in assay [2], in assay [3] and in assay [4] was “inactive” each time.
In the case of `NS(=O)(=O)c1cc(C2(O)NC(=O)c3ccccc32)ccc1Cl` (stereo unspecified), the Potency result in assay [1], in assay [2], in assay [3] and in assay [4] was “inactive” in each case.
As for `C=C1CC[C@H]2O[C@]2(C)CC[C@@H]2[C@@H]1CC2(C)C`, the Potency entry in assay [1], in assay [2], in assay [3] and in assay [4] was “inactive” each time.
For the compound `CCCCC(CC)CN` (stereo unspecified), the Potency entry in assay [1], in assay [2], in assay [3] and in assay [4] was “inactive” each time.
Turning to `CCCCCOC(=O)CCCC`, the Potency entry in assay [1], in assay [2], in assay [3] and in assay [4] was “inactive” throughout.
Regarding `CC(CC1c2ccccc2CCc2ccccc21)CN(C)C` (stereo unspecified), the Potency entry in assay [1], in assay [2], in assay [3] and in assay [4] was “inactive” throughout.
Consider `O=C(O)c1c(O)c(-c2ccccc2)nc2ccccc12`, for which the Potency result in assay [1], in assay [2], in assay [3] and in assay [4] was “inactive” in each case.
Consider `CC(C)(C)C1(CCc2ccc(Cl)cc2)CO1` (stereo unspecified), for which the Potency entry in assay [1], in assay [2], in assay [3] and in assay [4] was “inactive” each time.
`COc1ccc(/C=C/C(=O)c2ccc(OC)cc2OC)cc1`: the Potency entry in assay [1], in assay [2], in assay [3] and in assay [4] was “inactive” each time.
Consider `CN(C(=O)C(Cl)Cl)c1ccc(OC(=O)c2ccco2)cc1`, for which the Potency entry in assay [1], in assay [2], in assay [3] and in assay [4] was “inactive” in each case.
Turning to `CCO[Si](C)(OCC)OCC`, the Potency result in assay [1], in assay [2], in assay [3] and in assay [4] was “inactive” each time.
In the case of `Cc1ccc(-c2ccccc2)cc1`, the Potency result in assay [1], in assay [2], in assay [3] and in assay [4] was “inactive” in each case.
For the compound `CCOc1ccc(NC(=O)OC(C)C)cc1OCC`, the Potency entry in assay [1], in assay [2], in assay [3] and in assay [4] was “inactive” in each case.
Regarding `CC(C)C(OC(=O)c1ccccc1)C(C)(C)COC(=O)c1ccccc1` (stereo unspecified), the Potency entry in assay [1], in assay [2], in assay [3] and in assay [4] was “inactive” throughout.
With `CCCCCCCCN1CCCC1=O`, the Potency entry in assay [1], in assay [2], in assay [3] and in assay [4] was “inactive” each time.
Regarding `COc1ccc(/C=C/S(=O)(=O)NC(=O)c2ccc(C)cc2Cl)cc1`, the Potency entry in assay [1], in assay [2], in assay [3] and in assay [4] was “inactive” each time.
Take `CCOc1ncc(F)c(=O)[nH]1`: the Potency result in assay [1], in assay [2], in assay [3] and in assay [4] was “inactive” in each case.
Turning to `CC(=O)c1cnccn1`, the Potency entry in assay [1], in assay [2], in assay [3] and in assay [4] was “inactive” each time.
Regarding `Clc1cc(Cl)c2c(c1)N=C1CCCCCN1C2`, the Potency was 776 nM (active) in assay [1], 871 nM (active) in assay [2], 617 nM (active) in assay [3] and 3890 nM (active) in assay [4].
Taken in the same sequence, the figures for `O=C(O)c1ccccc1C(=O)Nc1ccc(S(=O)(=O)Nc2nccs2)cc1` were “inactive”, “inactive”, “inactive” and “inactive”.
Taken in the same sequence, the figures for `C[C@@H](c1ncncc1F)C(O)(Cn1cncn1)c1ccc(F)cc1F` (stereo partly specified) were “inactive”, “inactive”, “inactive” and “inactive”.
Taken in the same sequence, the figures for `CCCCc1ccc2cccc(S(=O)(=O)O)c2c1` were “inactive”, “inactive”, “inactive” and “inactive”.
As to `C/C=C(\C)C(=O)OCC/C=C\CC`, the Potency entry in assay [1], in assay [2], in assay [3] and in assay [4] was “inactive” in each case.
In the case of `C=CC(=O)O[C@H]1C[C@@H]2CC[C@@]1(C)C2(C)C`, the Potency result in assay [1], in assay [2], in assay [3] and in assay [4] was “inactive” in each case.
Consider `Nc1nc(=O)n([C@@H]2O[C@H](CO)[C@@H](O)[C@@H]2F)cc1I`, for which the Potency result in assay [1], in assay [2], in assay [3] and in assay [4] was “inactive” throughout.
With `O=C(Nc1ccc(Cl)cc1)Nc1ccc(Cl)c(C(F)(F)F)c1`, the Potency result in assay [1], in assay [2], in assay [3] and in assay [4] was “inactive” each time.
For the compound `CC(C)NCCCC1(C(N)=O)c2ccccc2-c2ccccc21`, the Potency entry in assay [1], in assay [2], in assay [3] and in assay [4] was “inactive” throughout.
Turning to `CN(C)c1ccc(N=Nc2ccccc2C(=O)O)cc1`, the Potency entry in assay [1], in assay [2], in assay [3] and in assay [4] was “inactive” throughout.
Consider `COC(=O)C(C)(C)C`, for which the Potency entry in assay [1], in assay [2], in assay [3] and in assay [4] was “inactive” each time.
In the case of `O=C(O)Cc1ccc(OCCNC[C@H](O)c2ccccc2)cc1`, the Potency result in assay [1], in assay [2], in assay [3] and in assay [4] was “inactive” in each case.
In the case of `COC(=O)/C=C/C(C)=C\C=C\C(C)=C\C=C\C=C(C)\C=C\C=C(C)\C=C\C(=O)O`, the Potency result in assay [1], in assay [2], in assay [3] and in assay [4] was “inactive” throughout.
With `CO[Si](CCCCl)(OC)OC`, the Potency result in assay [1], in assay [2], in assay [3] and in assay [4] was “inactive” each time.
Regarding `CCN(CC)C(=O)N(CC)CC`, the Potency result in assay [1], in assay [2], in assay [3] and in assay [4] was “inactive” throughout.
With `CO[Si](C)(OC)OC`, the Potency result in assay [1], in assay [2], in assay [3] and in assay [4] was “inactive” throughout.
Take `COC(=O)C1=C(C)NC(C)=C(C(=O)OC(C)(C)CN(C)CCC(c2ccccc2)c2ccccc2)C1c1cccc([N+](=O)[O-])c1` (stereo unspecified): the Potency entry in assay [1], in assay [2], in assay [3] and in assay [4] was “inactive” throughout.
For the compound `C[C@H]1c2cccc(O)c2C(O)=C2C(=O)[C@]3(O)C(O)=C(C(N)=O)C(=O)[C@@H](N(C)C)[C@@H]3[C@@H](O)[C@@H]21`, the Potency result in assay [1], in assay [2], in assay [3] and in assay [4] was “inactive” throughout.
For `CCCCOC(=O)C(C)CC` (stereo unspecified), the Potency entry in assay [1], in assay [2], in assay [3] and in assay [4] was “inactive” throughout.
